Experimental findings from PubChem BioAssay are described below.

Experiment [1] in a line: S. cerevisiae growth inhibition in permissive medium (OD615), pilot counter-assay for S. cerevisiae lifespan shortening project, permissive growth control (AID 705;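 active = growth inhibition above 25% in both replicates, a cutoff set 3 SD above the mean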). The following applies: OD615, 24 h, at 10 µM, stronger effect = higher value.
Experiment [2] in a line: doxorubicin toxicity protection in MRP-1 cells – H69AR cells, CellTiter-Glo, duplicate, MRP-1 activator project, pilot screen (AID 807;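 active = viability increase at or above a cutoff of the median across tested compounds plus 3 SD, cut at about 8.5% in these data, passing the limit was not always enough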;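 also: compound pretreatment 18-22 h then 72 h combined with doxorubicin; 0% = doxorubicin alone and 100% = vehicle without doxorubicin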). The following applies: H69AR viability with doxorubicin, CellTiter-Glo luminescence; at 10 µM; stronger effect = higher value. (In general: ATP-based viability assays read luminescence as a measure of living cells.)
The nature of experiment [3]: viability of HCT116 without oncogenic beta-catenin – human colon tumor cells, pilot screen (AID 823;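 active = cell viability at or below a set limit in both duplicate runs, the limit being the all-compound median minus 4 SD, cut at about 23% in these data, passing the limit was not always enough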;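 also: 0% = wells killed by 20 µM Hyamine and 100% = untreated DMSO cell wells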). The following applies: HCT116 beta-catenin knockout viability, CellTiter-Glo, 60 h; at 10 µM; stronger effect = lower value.
Experiment [4] in a line: viability of PTEN-null HCT116 cells – cell-based, HCT116 clonal line, CellTiter-Glo, pilot screen (AID 824;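 active = viability at or below 27.92% in each of two runs, the all-compound median minus 4 SD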;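 also: 0% = 20 µM Hyamine control and 100% = vehicle cell control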). The following applies: HCT116 PTEN-deleted viability, 60 h, at 10 µM, stronger effect = lower value.
Experiment [5] is described as follows: RAM pathway blockade in budding yeast – dse1pr::URA3 reporter, 5-FOA selection, pilot screen (AID 869;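 active = inhibition over a set limit, the all-compound mean plus 3 SD, in both replicate runs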;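 also: 0% = DMSO wells with no growth and 100% = 10 µM 1-NA-PP1 with full growth; RAM network block rescues cells from 5-FOA so hits raise OD615 growth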). As to conditions: S. cerevisiae dse1pr::URA3 5-FOA growth, OD615, 2 d; at 10 µM; stronger effect = higher value; strain carries analog-sensitive mutant Cbk1 kinase.
The nature of experiment [6]: RAM signaling pathway blockade in yeast – S. cerevisiae, Pdr1DBD-CYC8 efflux-inhibited sensitized strain, primary screen (AID 1298).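 Also: 0% = DMSO untreated cells without growth and 100% = 10 µM 1-NA-PP1 full growth; higher means more yeast growth rescued from 5-FOA killing.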 As to conditions: S. cerevisiae cbk1-as DSE1-URA3 strain, 5-FOA growth OD615, 2 d; at 50 µM; stronger effect = higher value.
The nature of experiment [7]: S. cerevisiae growth inhibition in restrictive medium, OD615, pilot screen, restrictive growth control, yeast lifespan reduction project (AID 706;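 active = growth inhibition above a set limit, 3 SD over mean compound inhibition, in both replicates, cut at about 43% in these data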;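 also: modified DeaD lifespan yeast strain shifted to restrictive glucose medium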). The following applies: OD615, 48 h, at 10 µM, stronger effect = higher value.
Experiment [8] is described as follows: Her2 expression decrease, cell viability multiplex – SKBR3 breast tumor cells, AlphaScreen, ATP viability, primary screen (AID 461;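 active = Her2 level under about 52% in both replicate screens, with viability over 70% of control, limit read from the data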;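 as to Her2 level: lower value means less Her2 protein in the cells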;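 as to viability: percent of carrier control wells set as 100% viability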). As to conditions: SKBR3 Her2 protein level, 18-24 h, measured here: SKBR3 viability, ATP luminescence, at 10 µM.
For experiment [9], the target named is Receptor tyrosine-protein kinase erbB-2 (Homo sapiens) (UniProt P04626). The description is as above. The following applies: 18-24 h, at 10 µM, stronger effect = lower value.
Sequence of Receptor tyrosine-protein kinase erbB-2 (Homo sapiens) (P04626 whole entry, looked up): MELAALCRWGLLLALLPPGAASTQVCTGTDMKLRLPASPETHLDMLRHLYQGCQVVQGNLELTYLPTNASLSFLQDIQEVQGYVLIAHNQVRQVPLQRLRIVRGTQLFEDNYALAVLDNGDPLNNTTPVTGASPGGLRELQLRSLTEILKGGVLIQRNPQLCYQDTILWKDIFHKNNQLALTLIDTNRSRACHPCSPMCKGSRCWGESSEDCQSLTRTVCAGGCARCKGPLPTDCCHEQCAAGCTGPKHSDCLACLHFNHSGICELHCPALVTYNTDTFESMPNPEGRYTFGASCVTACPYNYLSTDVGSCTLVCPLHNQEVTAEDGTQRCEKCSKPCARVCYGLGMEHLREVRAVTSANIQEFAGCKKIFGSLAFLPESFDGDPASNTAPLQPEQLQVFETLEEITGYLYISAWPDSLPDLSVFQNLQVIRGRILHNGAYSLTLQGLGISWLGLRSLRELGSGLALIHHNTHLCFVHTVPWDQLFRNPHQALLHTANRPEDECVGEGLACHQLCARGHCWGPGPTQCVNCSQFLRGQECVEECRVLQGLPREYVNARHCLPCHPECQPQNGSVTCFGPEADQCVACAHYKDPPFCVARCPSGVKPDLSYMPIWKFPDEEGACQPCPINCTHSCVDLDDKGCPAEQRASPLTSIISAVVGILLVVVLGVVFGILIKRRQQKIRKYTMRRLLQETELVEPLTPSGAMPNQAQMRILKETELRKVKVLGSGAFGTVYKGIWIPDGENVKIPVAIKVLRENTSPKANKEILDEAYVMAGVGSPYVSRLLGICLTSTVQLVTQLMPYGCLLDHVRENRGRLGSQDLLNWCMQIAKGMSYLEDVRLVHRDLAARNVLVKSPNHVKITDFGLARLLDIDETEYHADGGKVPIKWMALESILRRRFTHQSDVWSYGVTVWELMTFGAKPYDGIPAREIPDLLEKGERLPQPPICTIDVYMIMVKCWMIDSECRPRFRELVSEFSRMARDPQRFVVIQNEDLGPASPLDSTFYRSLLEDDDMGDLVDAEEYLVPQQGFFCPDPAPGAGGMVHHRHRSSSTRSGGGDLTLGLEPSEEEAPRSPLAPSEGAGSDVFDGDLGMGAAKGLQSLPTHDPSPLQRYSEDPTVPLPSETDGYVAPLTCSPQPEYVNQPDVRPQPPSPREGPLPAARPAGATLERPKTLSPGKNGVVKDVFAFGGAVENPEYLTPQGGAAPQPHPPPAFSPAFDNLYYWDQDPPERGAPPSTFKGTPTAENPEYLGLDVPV
The nature of experiment [10]: reduced viability of SK-BR-3 breast cancer cells – cell-based, 24 h, human, pilot screen (AID 572;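 active = viability at or below 10% of carrier control in both of two separate runs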;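 also: compound exposure lasted between 18 and 24 h rather than exactly 24 h; 100% = carrier-treated control wells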). The following applies: SK-BR-3 viability, CellTiter-Glo luminescence, at 10 µM, stronger effect = lower value.
Experiment [11] can be described thus: HUVEC growth inhibition – cell-based, human, primary screen (AID 575;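 active = viability at or below 30% in both replicate assays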;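 also: 100% = median of untreated cell wells with 0.1% DMSO on each plate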). The following applies: HUVEC proliferation, CellTiter-Glo luminescence, 72 h; at 10 µM; stronger effect = lower value.
A short description of experiment [12]: H69AR cell proliferation blockers – human, duplicate replicates, primary screen (AID 580;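 active = viability at or under a set limit in both replicates, limit being median viability minus 3 SD, cut at about 48% in these data, passing the limit was not always enough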;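 also: 100% = mean luminescence of untreated wells and 0% = no signal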). The following applies: H69AR lung tumor cells viability, ATP luminescence, 72 h; at 10 µM; stronger effect = lower value.
Experiment [13] is described as follows: MRP1 drug-resistance reversers in H69AR cells – cell-based, doxorubicin co-treatment, pilot screen (AID 601;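 active = viability loss from added drug above about 55%, and viability with drug at most 40%, in both replicates, limit read from the data, passing the limit was not always enough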). The following applies: CellTiter-Glo, 72 h, at 10 µM; for differential viability (reversal): stronger effect = higher value.
Setting [14] is: H69AR cells + 2 uM doxorubicin, measured here: viability with 2 uM doxorubicin, stronger effect = lower value.
Where [15] appears, read: H69AR cells, compound alone cytotoxicity.

Structures are written as SMILES. Records with an inconclusive call do not appear. Active and inactive are the calls of the source.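 The calls were made as follows, unless noted: active = RAM network inhibition above 8.4% in each of two replicates, 3 SD over the compound average; inconclusive = above 8.4% inhibition in only one replicate; inactive = 8.4% inhibition or less in each replicate.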

A word on the viability: it is a read-out of living cells in per cent, often relative to untreated cells. What is called inhibition is the relative decrease from the control value, in per cent. Turning to `COc1ccc(Br)cc1C1CC(=O)N2CN(C)CSC2=C1C#N` (stereo unspecified), in experiment [1], the growth inhibition was 4.76% (inactive). Besides, the viability increase in experiment [2] was -4.75% (inactive). For the same molecule, the viability in [3] was 81.6% (inactive); in [4], 78.3% (inactive). The inhibition in [5] was 0.03% (inactive). Moreover, in [6], the RAM network inhibition is 1.82% (inactive).
Regarding `CCOc1ccccc1N1CSC2=C(C#N)C(c3c(OC)ccc4ccccc34)CC(=O)N2C1` (stereo unspecified), in [1], the growth inhibition is 4.14% (inactive). Further, the viability increase in [2] is -6.32% (inactive). Besides, the viability in experiment [3] was 67.3% (inactive); in experiment [4], 65.5% (inactive). For the same molecule, the inhibition in experiment [5] was 3.73% (inactive). The RAM network inhibition in [6] is 3.99% (inactive).
As for `CCOC(=O)c1ccc(NC(=O)CSc2nc3c(c(=O)n2CC)SC(C)C3)cc1` (stereo unspecified), the growth inhibition in experiment [7] was -18.3% (inactive). Moreover, the viability increase in [2] is -3.44% (inactive). The viability is 84% (inactive) in experiment [3] and 80.8% (inactive) in experiment [4]. Besides, in experiment [5], the inhibition is 0.12% (inactive). Besides, the RAM network inhibition in [6] was 3.13% (inactive).
Take `c1ccc(Cc2nnc3sc(-c4ccco4)nn23)cc1`: the growth inhibition in [7] is 68.7% (active). In experiment [2], the viability increase was -5.05% (inactive). Moreover, the viability in experiment [3] was 108% (inactive); in experiment [4], 94.7% (inactive). Further, the inhibition in [5] is 1.98% (inactive). For the same molecule, in [6], the RAM network inhibition was 5.97% (inactive).
In the case of `Cc1ccc(-c2nn3c(C)nnc3s2)cc1NC(=O)c1ccc(Br)o1`, in experiment [1], the growth inhibition is 4.25% (inactive). Moreover, the viability increase in experiment [2] is -3.03% (inactive). In addition, the viability is 105% (inactive) in experiment [3] and 93% (inactive) in experiment [4]. Besides, the inhibition in [5] was 3% (inactive). Besides, the RAM network inhibition in experiment [6] is 8.4% (inactive).
Take `Cc1ccc(OCC(=O)Nc2cc(-c3nn4c(C)nnc4s3)ccc2C)cc1`: the growth inhibition in [1] was 0.12% (inactive). The viability increase in [2] was -4.09% (inactive). For the same molecule, the viability in [3] is 93.7% (inactive); in experiment [4] it was 88% (inactive). Further, the inhibition in experiment [5] is 3.09% (inactive). For the same molecule, the RAM network inhibition in experiment [6] was 10.7% (inactive).
Regarding `Cc1cc(/C=N/n2cnnc2)c(C)n1-c1ccc(OCc2ccccc2F)cc1`, the growth inhibition in experiment [1] is -0.03% (inactive). Also, the viability increase in experiment [2] was -6.9% (inactive). In addition, the viability in [3] is 8.8% (active); in experiment [4] it was 13.7% (active). In addition, the inhibition in [5] was 1.2% (inactive). For the same molecule, the RAM network inhibition in [6] is 11.1% (inactive).
With `CCc1ccc(Cn2nnc(C(=O)NCc3ccccc3OC)c2N)cc1`, the growth inhibition in [7] was 5.92% (inactive). The viability increase in [2] is -2.2% (inactive). Besides, the viability in experiment [3] is 95% (inactive); in experiment [4], 92% (inactive). Further, the inhibition in [5] is 1.81% (inactive). Also, in experiment [6], the RAM network inhibition is 4.95% (inactive).
For the molecule `CCOc1ccc2nc(N3CCC(C(=O)N4CCN(c5ncccn5)CC4)CC3)sc2c1`, the growth inhibition in experiment [7] is 25.2% (inactive). Also, the viability increase in experiment [2] is -3.04% (inactive). The viability in experiment [3] is 82.1% (inactive); in [4] it was 90.9% (inactive). Besides, the inhibition in [5] was 1.76% (inactive). Further, the RAM network inhibition in experiment [6] is -1.59% (inactive).
In the case of `CCC1(C)Cc2nc3sc(C(=O)O)c(N)c3cc2CO1` (stereo unspecified), in experiment [1], the growth inhibition is -4.39% (inactive). In experiment [2], the viability increase is -3.61% (inactive). The viability in [3] is 94.2% (inactive). Also, the inhibition in [5] is 1.71% (inactive). Also, the RAM network inhibition in [6] was 6.29% (inactive).
In the case of `CC(=O)C1=C(C)Nc2cc(C(F)(F)F)ccc2S1`, the growth inhibition in experiment [7] was 27.2% (inactive). The viability increase in experiment [2] is -1.14% (inactive). The results for the viability in experiment [3] and in experiment [4] were 93.6% (inactive) and 85.7% (inactive), respectively. Moreover, in experiment [5], the inhibition was 1.77% (inactive). The RAM network inhibition in [6] is 4.09% (inactive).
Turning to `CCN1CCN(C(=O)C(NS(=O)(=O)c2ccc3nc(C)sc3c2)C(C)C)CC1` (stereo unspecified), the growth inhibition in [1] is -15.9% (inactive). The viability increase in [2] was -0.67% (inactive). The viability is 99.4% (inactive) in experiment [3] and 95.2% (inactive) in [4]. Moreover, the inhibition in [5] was 0.845% (inactive). For the same molecule, the RAM network inhibition in [6] was -0.04% (inactive).
Turning to `Cc1csc(NC(=O)CSc2nnc(Cc3cccn3C)n2CCc2ccccc2)n1`, the growth inhibition in experiment [1] is 11% (inactive). The viability increase in experiment [2] is -3.58% (inactive). Also, the viability is 87.1% (inactive) in experiment [3] and 82.6% (inactive) in experiment [4]. The inhibition in [5] is 0.505% (inactive). In addition, the RAM network inhibition in [6] is 9.43% (inactive).
As for `O=C(Nc1nc2c(s1)CCCC2)c1ccc2ncsc2c1`, the growth inhibition in experiment [1] was 14.5% (inactive). Also, in [2], the viability increase was -2.76% (inactive). Moreover, the viability in [3] was 68.4% (inactive); in [4], 76.7% (inactive). Further, in experiment [5], the inhibition is -0.135% (inactive). Also, the RAM network inhibition in experiment [6] was 0.27% (inactive).
Turning to `Cn1c(CNc2ccccc2O)nc2ccccc21`, in experiment [1], the growth inhibition is -5.35% (inactive). Besides, the viability increase in experiment [2] was -6.1% (inactive). Moreover, the viability is 68.8% (inactive) in [3] and 64% (inactive) in experiment [4]. Besides, the inhibition in [5] was 0.42% (inactive). In [6], the RAM network inhibition was -1.31% (inactive).
Regarding `COc1ccc(OC)c(C2CC(=O)N3CN(c4cccc(Cl)c4)CSC3=C2C#N)c1` (stereo unspecified), the growth inhibition in experiment [1] is 1.31% (inactive). Further, the viability increase in experiment [2] is -2.23% (inactive). Also, the viability was 100% (inactive) in [3] and 95.4% (inactive) in [4]. Further, the inhibition in experiment [5] was 2.46% (inactive). Moreover, in experiment [6], the RAM network inhibition is 8.89% (inactive).
For `Fc1ccc(-c2nnc3ccc(N4CCc5ccccc5C4)nn23)cc1`, the growth inhibition in experiment [1] is 14.2% (inactive). Also, the viability increase in experiment [2] was -7.99% (inactive). Besides, the viability was 2.21% (active) in experiment [3] and 1.42% (active) in experiment [4]. In [5], the inhibition is 2.02% (inactive). Besides, the RAM network inhibition in experiment [6] is 3.14% (inactive).
As for `c1cncc(-c2nnc(SCc3cccc4ccccc34)o2)c1`, the growth inhibition in experiment [1] is -6.93% (inactive). Besides, the viability increase in experiment [2] was -0.01% (inactive). Moreover, the viability is 103% (inactive) in [3] and 91% (inactive) in [4]. Moreover, in [5], the inhibition was 1.16% (inactive). Besides, the RAM network inhibition in experiment [6] is 0.49% (inactive).
Consider `CCCCCCCC(=O)OCC(=O)[C@@]1(O)CC[C@H]2[C@@H]3CCC4=CC(=O)CC[C@]4(C)[C@H]3[C@@H](O)C[C@@]21C`, for which the viability in [8] was 120%; in [10], 120% (inactive); in experiment [11] it was 97.6% (inactive); in experiment [12], 102% (inactive); in experiment [13] (setting [14]), 107%; in [13] (setting [15]), 102%. Besides, the Her2 level in [9] was 102% (inactive). In experiment [13] (H69AR cells + 2 uM doxorubicin), the differential viability (reversal) is -5.05% (inactive).
As for `CN(C)[C@@H]1C(=O)C(C(N)=O)=C(O)[C@@]2(O)C(=O)C3=C(O)c4c(O)ccc(Cl)c4[C@@H](O)[C@H]3C[C@@H]12`, the viability in experiment [8] is 140%; in experiment [10] it was 140% (inactive); in [11], 101% (inactive); in [12], 84.2% (inactive); in [13] (setting [14]), 83.6%; in experiment [13] (setting [15]), 84.2%. Moreover, in experiment [9], the Her2 level is 108% (inactive). Moreover, the differential viability (reversal) in experiment [13] (H69AR cells + 2 uM doxorubicin) is 0.66% (inactive).
Regarding `O=C(O)c1cc(=O)c2c(OCC(O)COc3cccc4oc(C(=O)O)cc(=O)c34)cccc2o1`, the viability in experiment [8] was 102%; in [10] it was 102% (inactive); in [11], 121% (inactive); in [12] it was 106% (inactive); in experiment [13] (setting [14]), 91.5%; in [13] (setting [15]), 106%. Moreover, the Her2 level in experiment [9] was 102% (inactive). Also, in [13] (H69AR cells + 2 uM doxorubicin), the differential viability (reversal) was 14.7% (inactive).
